For 46 sequences, binding signal results are on record in paper PMC7819943, “Rice protein-binding microarrays: a tool to detect cis-acting elements near promoter regions in rice”.

Whole data set: some 39,000 sequences, median “fluorescence intensity (a.u.)” near 4,300, cut for the highest 2% near 39,000. Only a selection was taken, and the highest values are over-represented in it overall.

The experiment concerns the target T1, OsSMF1 (Oryza sativa, UniProt Q6ZLB0 1-436).
T1 sequence: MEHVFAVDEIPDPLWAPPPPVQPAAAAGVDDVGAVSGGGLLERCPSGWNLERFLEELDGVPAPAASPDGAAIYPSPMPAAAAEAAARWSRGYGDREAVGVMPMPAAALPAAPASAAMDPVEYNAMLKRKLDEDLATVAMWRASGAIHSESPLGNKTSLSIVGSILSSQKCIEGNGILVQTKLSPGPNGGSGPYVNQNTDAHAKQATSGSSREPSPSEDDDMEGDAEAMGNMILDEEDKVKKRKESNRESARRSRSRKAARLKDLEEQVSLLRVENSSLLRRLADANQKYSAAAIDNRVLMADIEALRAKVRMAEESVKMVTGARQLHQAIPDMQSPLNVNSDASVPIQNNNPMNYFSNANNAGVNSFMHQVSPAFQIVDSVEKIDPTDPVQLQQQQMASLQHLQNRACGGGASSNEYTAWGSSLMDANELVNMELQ
In words: protein-binding microarray (RPBM); PBS, 2% BSA, 51.3 ng/ul salmon testes DNA, 50 uM zinc acetate, 200 nM TF, 25 C, 1 h; high values mean tight binding. The note with it: protein: recombinant; tags: N-terminal polyhistidine and DsRed monomer fusion (pET32a); chain copies: 2; label: CyDye5-dUTP incorporated in the synthesized complementary strand; 3' TTTTT single-stranded linker to array surface; dsDNA, one strand shown. The gist of the method:
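The binding signal for each feature is its fluorescence intensity in arbitrary units. An Axon 4000B scanner was used to read a custom Agilent array that had been made double-stranded with Cy5-dUTP primer extension, blocked with 2% BSA, incubated at 25 °C for 1 h with 200 nM protein in PBS, 2% BSA, salmon testes DNA and 50 µM zinc acetate, and washed. The protein was an N-terminal polyhistidine–DsRed transcription factor fusion from E. coli BL21-CodonPlus, purified on Ni–NTA.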
On to “CGTCGAACCGGCGGCGGCCCGCGCCACCCACCCTACCCGCCGGAGTCACCTAGTGCAG”, for which the binding signal was 49100 fluorescence intensity (a.u.).
With “TGTAAACATCCCATACTGGCTCTTACGCAAAACTTTCACCCGGAGTCACCTAGTGCAG”, the binding signal was 54100 fluorescence intensity (a.u.).
“AGCGTCACCTCAATGCCACGTGTGATAAAGACCTAGTTAACGGAGTCACCTAGTGCAG”: the binding signal was 17200 fluorescence intensity (a.u.).
“CGACGGCCACAACCGGTTGTGGCGGCGTCTGCGTTGGCAGCGGAGTCACCTAGTGCAG”: the binding signal was 5430 fluorescence intensity (a.u.).
The value for “GGGATAAAGAGAGGATGACACGTGGGACCCACATGTCAGCCGGAGTCACCTAGTGCAG” was 12400 fluorescence intensity (a.u.).
“CTCGTGGGGACGACGCTGGTGTCCGTGTACTGCAAGTGCGCGGAGTCACCTAGTGCAG”: the binding signal is 4060 fluorescence intensity (a.u.).
Turning to “GTTGGAACAATTAATGTGCTGCAGGCAATAACAATCCAGTCGGAGTCACCTAGTGCAG”, the binding signal is 48700 fluorescence intensity (a.u.).
Turning to “CCATCGCCGCCGCCCTCTTCTTCTTCTTCTTGCGAAGCAACGGAGTCACCTAGTGCAG”, the binding signal was 19100 fluorescence intensity (a.u.).
Consider “CTTAGTCGCCATTTTCTTCCCATATCCACGCGCCACGTGGCGGAGTCACCTAGTGCAG”, for which the binding signal was 25100 fluorescence intensity (a.u.).
Turning to “AGGTTCGCAGTTCCACGCATCCCACCATCACCACACCACGCGGAGTCACCTAGTGCAG”, the binding signal is 5160 fluorescence intensity (a.u.).
In the case of “CATCTATCATATAACAACAACACAATGACACAACACTGGACGGAGTCACCTAGTGCAG”, the binding signal is 4510 fluorescence intensity (a.u.).
Consider “CAGTAAGCTAGCAAACAAACACACAAGAATATTTGTGATCCGGAGTCACCTAGTGCAG”, for which the binding signal was 39900 fluorescence intensity (a.u.).
As for “AAGGTTTGGAACATTCTGTTACCTATGAATACTGCACAGGCGGAGTCACCTAGTGCAG”, the binding signal was 11700 fluorescence intensity (a.u.).
As for “CTGTTTCAGCACCACTGAGTTCGCAGCAAATGACACAAGGCGGAGTCACCTAGTGCAG”, the binding signal was 3340 fluorescence intensity (a.u.).
The value for “TTTCGGTCATGAAAACTCAGGACCAAATTTCATCCAAATACGGAGTCACCTAGTGCAG” was 29300 fluorescence intensity (a.u.).
Next, “GTCACCTAAGTGCCATGTCAACGCCACGTGGAAAGAAGACCGGAGTCACCTAGTGCAG”: 25100 fluorescence intensity (a.u.).
Take “GAGATGGGAGGAGAGCTAGCTAGCCGCCGAGGCTGAGCTCCGGAGTCACCTAGTGCAG”: the binding signal was 40600 fluorescence intensity (a.u.).
Turning to “AATACTGAATACTAGTGCAACGTCATTGAAAATTTTATCCCGGAGTCACCTAGTGCAG”, the binding signal was 5090 fluorescence intensity (a.u.).
For “CCAGGATAAAATAAAGGTTGTATGTTACAAATGTTTGATCCGGAGTCACCTAGTGCAG”, the binding signal is 42200 fluorescence intensity (a.u.).
Next, “GGTCTTGGTAGCCACCGTGTACGGCCTCTGCGGCATGCAGCGGAGTCACCTAGTGCAG”: 3770 fluorescence intensity (a.u.).
Turning to “GATATCACAACCTGACCCACATTAGTCACACGCACTCACACGGAGTCACCTAGTGCAG”, the binding signal was 3790 fluorescence intensity (a.u.).
Regarding “CCTAGCCCTCCTCCTACTCCTCTGCAATGGTAGATTGCGCCGGAGTCACCTAGTGCAG”, the binding signal was 47700 fluorescence intensity (a.u.).
Turning to “ATTGATGTGAAGAACAAATAGTCAATATTATTCTGTATATCGGAGTCACCTAGTGCAG”, the binding signal is 16900 fluorescence intensity (a.u.).
The value for “TGCCACGTCAGCGAAAACCACCATCTAAACCACCGCCATGCGGAGTCACCTAGTGCAG” was 7960 fluorescence intensity (a.u.); that for “GTTTTATTGTTGAATTTTATATATTGTCACGTCCCCTTTTCGGAGTCACCTAGTGCAG” was 4350 fluorescence intensity (a.u.); that for “CTCTCGAAGCTGCCCTAGCCTCTCCGCTGCTCCGATCCACCGGAGTCACCTAGTGCAG” was 24500 fluorescence intensity (a.u.).
For the sequence “TGCACACCCAGGTTGAAGACGACAATGACGAGCTCGGGCGCGGAGTCACCTAGTGCAG”, the binding signal was 3330 fluorescence intensity (a.u.).
“AGAGCCCACCAGCTGCACCGGCGTGGCATCGTCCACTTGGCGGAGTCACCTAGTGCAG”: the binding signal was 5060 fluorescence intensity (a.u.).
Take “ACACGGATCGAACCCCTCCTCCCCGCCACGTCACCGATCCCGGAGTCACCTAGTGCAG”: the binding signal is 38700 fluorescence intensity (a.u.).
Regarding “TCCTCCCAAAGATAATTCAGCTGATGATATTTCCATATCTCGGAGTCACCTAGTGCAG”, the binding signal was 3210 fluorescence intensity (a.u.).
For “AGTAGTAGGGCGCGACACGCGTGTACGTTGCGATAGATGTCGGAGTCACCTAGTGCAG”, the binding signal is 3330 fluorescence intensity (a.u.).
Consider “CGAGGCGGGGTGCACCTTCATGGTCAGTGGCCCGTGGTTCCGGAGTCACCTAGTGCAG”, for which the binding signal is 4270 fluorescence intensity (a.u.).
For “CTAATATGGATAGATTGAAACATCAAGGACTAAACTGAGCCGGAGTCACCTAGTGCAG”, the binding signal was 3460 fluorescence intensity (a.u.).
The value for “CAAAATACTCAAGCGGCGGCATTGTCATCTTCCTCCTCCCCGGAGTCACCTAGTGCAG” was 3550 fluorescence intensity (a.u.); that for “ATAACAGCGGGCCTTACGTGTACATGATAGTATATAGTACCGGAGTCACCTAGTGCAG” was 7000 fluorescence intensity (a.u.); that for “TTCATATCATATACGTACACGTGGAATAATTTGTAATTATCGGAGTCACCTAGTGCAG” was 9010 fluorescence intensity (a.u.).
“GTACTCCGTACTAGTAGTGGCACTCAATGTTCGGTATCTGCGGAGTCACCTAGTGCAG”: the binding signal was 50200 fluorescence intensity (a.u.).
For the sequence “ATAATATAAAACGGATGGATCACATGCTATGAACCTATGACGGAGTCACCTAGTGCAG”, the binding signal is 51200 fluorescence intensity (a.u.).
Turning to “CACCACCACCACGACGCCAACGTCAACGGCGAGGACCAAGCGGAGTCACCTAGTGCAG”, the binding signal was 3270 fluorescence intensity (a.u.).
In the case of “GGAAGAAGGCCGCCGACGCACAACAGAGGCGGCGGCGGGGCGGAGTCACCTAGTGCAG”, the binding signal is 3510 fluorescence intensity (a.u.).
As to “AATAAGTAGTTGGTGATACGTGTTAGCCACGAGGCATATACGGAGTCACCTAGTGCAG”, the binding signal is 4020 fluorescence intensity (a.u.).
The value for “CCCTTCCGGCTTCCACGCGTCGGGAACCGAAGTCCAAACCCGGAGTCACCTAGTGCAG” was 3360 fluorescence intensity (a.u.).
As for “GCTCCTCGCGCTGCTCATCATCCTCCCCTCCACGCCGCCGCGGAGTCACCTAGTGCAG”, the binding signal is 4730 fluorescence intensity (a.u.).
The value for “ATAAAGAAGGGAGGCAGCGGGCGAGCTGTAAAGGAGTACACGGAGTCACCTAGTGCAG” was 32300 fluorescence intensity (a.u.).
Regarding “TGGGGCCCACATCCCGCACCACTCGGATTCGGATTTCCTCCGGAGTCACCTAGTGCAG”, the binding signal is 52200 fluorescence intensity (a.u.).
For the sequence “CTCCAGGAGGGGTGGAGTTGGAGCTGGAGCTGTGACAAACCGGAGTCACCTAGTGCAG”, the binding signal was 12800 fluorescence intensity (a.u.).
